These results are taken from paper PMC5540273 (PLoS ONE, 2017).

Test systems include PIM1; PIM2; PIM3; PIP5K1A; PIP5K1C; PIP5K2B; PKMYT1; PKN1; PKN2; PLK1; PLK2; PLK3; PLK4; PRKCD; PRKCE; PRKCH; PRKCI.
What all share (conditions): concentration: 1 μM, replicates: in singlicate; n = 1
The next test relates to T1, PIP5K2C.
T1 construct: gene PIP4K2C

In the next test the test system is T2, PKAC-alpha.
T2 construct: gene PRKACA

Another test has as its system T3, PKAC-beta.
T3 construct: gene PRKACB
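Further: KINOMEscan kinase panel screen.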

Take `CCn1c(-c2ccccn2)nc2cnccc21` [SB-736398]: the “%Inh” value with PIM1 is given as 0%; in the test with PIM2, 0%; in the test with PIM3, 0%; with PIP5K1A, 6%; with PIP5K1C, 34%; in the test on PIP5K2B it was 7%. Moreover, the “%Inh” value turned out to be 32% in the test with PIP5K2C; 92.9% with PKAC-alpha; 6% in the test with PKAC-beta; 0% in the test on PKMYT1; 0% in the test on PKN1; 11% in the test on PKN2. In addition, the “%Inh” value turned out to be 0% with PLK1; 0% in the test with PLK2; 0% in the test with PLK3; 0% in the test on PLK4; 0% in the test on PRKCD; 10% in the test on PRKCE. For the same compound, the “%Inh” value with PRKCH came to 0%; in the test on PRKCI, 30%.

In the case of `Cn1cncc1-c1ccc2ncnc(Nc3ccc(OCc4ccccc4)cc3)c2c1` [GW320571], the “%Inh” value in the test with PIM1 turned out to be 0%; in the test with PIM2 it was 2%; with PIM3, 0%; in the test on PIP5K1A, 0%; in the test with PIP5K1C, 16%; with PIP5K2B it was 17%. Further, the “%Inh” value in the test on PIP5K2C stood at 76%; in the test with PKAC-alpha, 0%; in the test on PKAC-beta it was 8%; in the test with PKMYT1, 8%; with PKN1 it was 1%; in the test with PKN2 it was 0%. Moreover, the “%Inh” value with PLK1 came to 9%; in the test on PLK2, 0%; with PLK3 it was 0%; in the test with PLK4 it was 0%; with PRKCD, 0%; in the test on PRKCE it was 14%. Moreover, the “%Inh” value with PRKCH is 14%; with PRKCI, 32%.

For `Nc1ncnc2[nH]c(-c3ccccc3)nc12` [AH5015], the “%Inh” value in the test with PIM1 is given as 0%; with PIM2 it was 0%; in the test on PIM3, 21%; in the test with PIP5K1A, 0%; with PIP5K1C, 29%; with PIP5K2B, 0%. For the same compound, the “%Inh” value in the test on PIP5K2C was determined as 21%; with PKAC-alpha, 1%; in the test with PKAC-beta, 7%; with PKMYT1, 0%; in the test on PKN1, 0%; in the test on PKN2 it was 0%. Besides, the “%Inh” value stood at 2% in the test with PLK1; 16% with PLK2; 0% with PLK3; 99.9% in the test on PLK4; 0% in the test on PRKCD; 14% with PRKCE. The “%Inh” value turned out to be 18% in the test with PRKCH and 0% with PRKCI.

For the compound `O=C(Nc1n[nH]c2nc(-c3nccs3)c(Br)cc12)C1CCCC1` [SB-742609], the “%Inh” value is listed as 0% with PIM1; 0% in the test on PIM2; 0% in the test with PIM3; 0% in the test on PIP5K1A; 36% with PIP5K1C; 0% in the test with PIP5K2B. For the same compound, the “%Inh” value with PIP5K2C came out at 0%; in the test with PKAC-alpha it was 0%; with PKAC-beta, 0%; in the test with PKMYT1, 14%; in the test with PKN1, 0%; in the test on PKN2 it was 0%. In addition, the “%Inh” value with PLK1 is on record as 0%; in the test with PLK2, 0%; in the test with PLK3, 0%; in the test on PLK4, 0%; in the test on PRKCD, 5%; with PRKCE, 0%. Moreover, the “%Inh” value is 2% in the test with PRKCH and 12% in the test on PRKCI.

Turning to `Cn1ccc2ncnc(Oc3ccc(Nc4nc5ccccc5[nH]4)cc3)c21`, the “%Inh” value stood at 0% in the test on PIM1; 0% in the test with PIM2; 0% in the test with PIM3; 0% with PIP5K1A; 25% with PIP5K1C; 26% in the test on PIP5K2B. For the same compound, the “%Inh” value is 16% in the test with PIP5K2C; 3% in the test with PKAC-alpha; 0% in the test on PKAC-beta; 18% with PKMYT1; 0% in the test with PKN1; 0% with PKN2. Also, the “%Inh” value in the test with PLK1 is given as 0%; in the test on PLK2, 0%; with PLK3, 0%; in the test on PLK4 it was 62%; with PRKCD it was 12%; in the test with PRKCE it was 0%. The “%Inh” value came out at 13% with PRKCH and 0% with PRKCI.

Take `O=C(Nc1ccc2c(c1)OCO2)NC1CCN(c2ccnc(Nc3ccc(F)cc3)n2)C1` (stereo not shown) [GSK1379724]: the “%Inh” value with PIM1 came to 0%; in the test with PIM2, 0%; in the test on PIM3, 0%; in the test on PIP5K1A, 34%; in the test on PIP5K1C it was 32%; in the test with PIP5K2B it was 13%. Also, the “%Inh” value in the test on PIP5K2C was found to be 23%; with PKAC-alpha it was 0%; with PKAC-beta, 0%; with PKMYT1, 15%; with PKN1, 4%; with PKN2 it was 0%. Also, the “%Inh” value is recorded as 0% with PLK1; 0% in the test on PLK2; 0% in the test on PLK3; 0% with PLK4; 0% with PRKCD; 7% in the test on PRKCE. In addition, the “%Inh” value with PRKCH and in the test with PRKCI was 0% in each case.

Consider `COc1cccc(-c2cc(-c3c[nH]nc3-c3ccccn3)ccn2)c1` [GW680338], for which the “%Inh” value with PIM1 came out at 0%; with PIM2, 0%; with PIM3 it was 0%; with PIP5K1A, 19%; in the test with PIP5K1C, 69%; in the test on PIP5K2B it was 21%. Also, the “%Inh” value with PIP5K2C is 55%; in the test on PKAC-alpha it was 0%; in the test with PKAC-beta, 0%; in the test on PKMYT1, 0%; in the test on PKN1 it was 0%; in the test with PKN2, 7%. For the same compound, the “%Inh” value in the test with PLK1 came to 13%; in the test with PLK2 it was 0%; with PLK3, 7%; in the test on PLK4, 0%; in the test with PRKCD, 12%; in the test with PRKCE, 13%. The “%Inh” value with PRKCH turned out to be 1%; in the test with PRKCI, 0%.

Regarding `CC1=C(C(=O)Nc2cc3cn[nH]c3cc2F)C(c2ccc(C(F)(F)F)cc2)CC(=O)N1` (stereo not shown) [GSK429286], the “%Inh” value in the test with PIM1 turned out to be 0%; in the test on PIM2 it was 0%; in the test with PIM3, 0%; in the test with PIP5K1A, 0%; in the test with PIP5K1C, 10%; in the test on PIP5K2B, 17%. Further, the “%Inh” value was 11% in the test with PIP5K2C; 45% with PKAC-alpha; 60% in the test with PKAC-beta; 17% with PKMYT1; 56% in the test with PKN1; 0% in the test on PKN2. For the same compound, the “%Inh” value with PLK1, in the test with PLK2, in the test with PLK3, in the test with PLK4, in the test with PRKCD and in the test on PRKCE was 0% each time. Besides, the “%Inh” value in the test on PRKCH is 0%; in the test on PRKCI, 19%.

In the case of `Cc1cccc(-c2nc(Nc3ccncc3)c3ccccc3n2)n1` [GW855857], the “%Inh” value with PIM1 is 0%; in the test with PIM2, 18%; with PIM3 it was 0%; in the test on PIP5K1A, 10%; in the test with PIP5K1C it was 40%; with PIP5K2B, 0%. For the same compound, the “%Inh” value in the test on PIP5K2C is given as 18%; with PKAC-alpha, 23%; in the test with PKAC-beta it was 30%; in the test on PKMYT1, 0%; with PKN1, 0%; with PKN2 it was 0%. Moreover, the “%Inh” value with PLK1 came out at 6%; in the test on PLK2, 0%; with PLK3, 0%; in the test on PLK4, 0%; with PRKCD, 29%; in the test on PRKCE, 0%. For the same compound, the “%Inh” value with PRKCH was determined as 0%; in the test on PRKCI it was 32%.

Take `COc1ccc(Nc2nccc(NCCNC(=O)Nc3ccccc3F)n2)cc1` [GSK1379901]: the “%Inh” value was found to be 0% with PIM1; 0% in the test with PIM2; 0% in the test with PIM3; 35% with PIP5K1A; 33% with PIP5K1C; 14% in the test with PIP5K2B. In addition, the “%Inh” value in the test on PIP5K2C is listed as 56%; in the test on PKAC-alpha it was 0%; in the test with PKAC-beta, 0%; with PKMYT1 it was 4%; in the test with PKN1, 16%; in the test with PKN2 it was 0%. The “%Inh” value in the test on PLK1 is 0%; in the test on PLK2, 0%; in the test on PLK3 it was 0%; in the test with PLK4 it was 0%; with PRKCD, 0%; in the test with PRKCE, 19%. For the same compound, the “%Inh” value in the test on PRKCH stood at 19%; in the test on PRKCI, 23%.

In the case of `Cc1cc(-c2ccc3c(c2)CC[C@@H](N[C@@H](C)c2ccccc2)C3)cnc1N.Cl` [GW412617], the “%Inh” value with PIM1 was 11%; in the test on PIM2, 0%; in the test with PIM3, 0%; in the test on PIP5K1A, 0%; with PIP5K1C, 34%; in the test with PIP5K2B, 14%. The “%Inh” value was found to be 0% in the test on PIP5K2C; 0% in the test on PKAC-alpha; 9% in the test on PKAC-beta; 0% with PKMYT1; 8% with PKN1; 0% with PKN2. In addition, the “%Inh” value with PLK1 was found to be 16%; in the test with PLK2, 0%; in the test with PLK3, 0%; in the test on PLK4, 0%; in the test with PRKCD, 7%; in the test with PRKCE it was 0%. The “%Inh” value worked out at 17% with PRKCH and 0% with PRKCI.
